Screening results deposited in PubChem by The Scripps Research Institute Molecular Screening Center.
A selection: hits, their analogues and other compounds. The true share with any hit is near 0.81%.
SRC2 inh – human SRC2 (NCOA2) inhibition; Q15596; HEK293 GAL4-SRC2 luciferase reporter, luminescence; inhibition, % at 9 µM; 370,000 compounds, 0.17% hits;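 active = inhibition above the mean inhibition of all tested compounds plus 3 SD, set per campaign, cut at about 52% in these data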;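 also: 0% = DMSO treated cells and 100% = cells given Gossypol at 36 µM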
NR2F2 inh – blocks human COUP-TFII nuclear receptor. 370,000 compounds, 0.7% hits. inhibition, % at 8.6 µM. HEK293T NGFI-A luciferase reporter, luminescence. AID 686940;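 active = inhibition above a per-plate cutoff, mean inhibition of test wells between control levels plus 3 SD, cut at about 38% in these data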;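 also: cells cotransfected with COUP-TFII expression vector driving the NGFI-A reporter; 0% = median of COUP-TF2 test wells and 100% = reporter-only cells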
SRC3 inh – inhibits human SRC3 coactivator; AID 588352; 360,000 compounds, 0.17% hits; inhibition, % at 3.6 µM; HEK293 GAL4-SRC3 luciferase reporter, luminescence;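 active = inhibition above a per-campaign cutoff, the mean of all compounds plus 3 SD, cut at about 60% in these data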;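 also: 0% = DMSO-treated cells and 100% = gossypol-treated cells at 36 µM; higher means less SRC3-driven luciferase light from the GAL4 reporter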
LRH-1 inv ag – NR5A2 inverse agonism in reporter assay. O00482. HEK293T StAR-luciferase reporter, LRH-1 transfected, 24 h. inhibition, % at 3.6 µM. 360,000 compounds, 0.13% hits. AID 602396;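 active = inhibition above the mean inhibition of all tested compounds plus 3 SD, cut at about 73% in these data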;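 also: 0% = DMSO wells and 100% = reporter-only cells lacking LRH-1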
SRC1 inh – human NCOA1 inhibition | HEK293 GAL4-SRC1 luciferase reporter, luminescence | inhibition, % at 3.6 µM | 360,000 compounds, 0.12% hits;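 active = inhibition above the campaign mean plus 3 SD, with each screening campaign given its own cutoff, cut at about 60% in these data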;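 also: 0% = DMSO treated cells and 100% = gossypol at 36 µM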
Target sequence (Q15788 whole entry, looked up, the tested form may be a part): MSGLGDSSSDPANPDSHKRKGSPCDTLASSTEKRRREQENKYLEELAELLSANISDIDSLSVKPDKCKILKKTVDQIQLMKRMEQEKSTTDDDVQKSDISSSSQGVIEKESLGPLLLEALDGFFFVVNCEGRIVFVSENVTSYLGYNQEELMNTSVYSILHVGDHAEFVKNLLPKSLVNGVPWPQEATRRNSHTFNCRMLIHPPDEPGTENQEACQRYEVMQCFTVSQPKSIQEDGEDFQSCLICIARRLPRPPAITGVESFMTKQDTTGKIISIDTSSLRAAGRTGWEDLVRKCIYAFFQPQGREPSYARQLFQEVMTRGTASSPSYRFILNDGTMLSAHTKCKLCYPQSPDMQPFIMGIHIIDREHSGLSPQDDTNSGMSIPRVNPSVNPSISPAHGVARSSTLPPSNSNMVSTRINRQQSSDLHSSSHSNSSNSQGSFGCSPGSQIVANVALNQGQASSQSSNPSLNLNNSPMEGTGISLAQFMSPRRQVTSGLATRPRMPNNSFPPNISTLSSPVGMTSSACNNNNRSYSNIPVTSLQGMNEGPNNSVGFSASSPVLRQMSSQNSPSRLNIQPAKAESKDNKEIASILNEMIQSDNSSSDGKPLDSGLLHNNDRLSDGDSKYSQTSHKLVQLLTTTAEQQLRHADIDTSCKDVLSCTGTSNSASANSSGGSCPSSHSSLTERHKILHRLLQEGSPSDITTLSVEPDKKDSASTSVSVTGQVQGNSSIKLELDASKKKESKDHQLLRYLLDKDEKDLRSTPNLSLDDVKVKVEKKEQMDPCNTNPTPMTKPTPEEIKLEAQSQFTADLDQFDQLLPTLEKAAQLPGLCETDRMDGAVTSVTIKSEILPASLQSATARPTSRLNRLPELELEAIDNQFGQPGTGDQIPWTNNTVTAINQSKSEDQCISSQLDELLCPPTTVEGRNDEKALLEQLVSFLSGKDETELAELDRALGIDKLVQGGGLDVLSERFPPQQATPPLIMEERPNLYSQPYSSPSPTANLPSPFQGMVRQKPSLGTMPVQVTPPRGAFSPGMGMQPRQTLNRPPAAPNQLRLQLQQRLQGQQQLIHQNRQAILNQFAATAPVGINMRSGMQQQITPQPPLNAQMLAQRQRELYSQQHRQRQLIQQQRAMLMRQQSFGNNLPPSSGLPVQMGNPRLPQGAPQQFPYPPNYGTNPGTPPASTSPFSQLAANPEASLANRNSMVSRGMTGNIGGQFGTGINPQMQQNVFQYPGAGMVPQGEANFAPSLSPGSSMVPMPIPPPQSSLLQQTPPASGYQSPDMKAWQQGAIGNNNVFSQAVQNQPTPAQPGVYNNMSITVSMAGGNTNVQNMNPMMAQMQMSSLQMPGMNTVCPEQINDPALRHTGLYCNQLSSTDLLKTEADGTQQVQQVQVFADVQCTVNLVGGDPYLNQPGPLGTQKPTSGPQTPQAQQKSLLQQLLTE
VP16 Luc counter – inhibits VP16 reporter, flagging COUP-TFII antagonist hits. AID 687007. HEK293 Gal4-VP16 luciferase reporter, luminescence. 2,500 compounds, 25% hits. shares compounds with NR2F2 inh. inhibition, % at 8.5 µM; in the data active = inhibition above about 13%
COUP-TFII conf – COUP-TFII (NR2F2) inhibition, confirmation assay; shares compounds with NR2F2 inh; HEK293 NGFI-A luciferase reporter, luminescence; inhibition, % at 8.5 µM; 2,500 compounds, 45% hits; AID 687008;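 active = mean inhibition over three repeats above a set limit taken from the earlier primary screen, cut at about 38% in these data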;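 also: 100% = cells given the luciferase reporter alone without the COUP-TF2 vector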
The depositor's hits bear a star; . = no result given; ! = not confirmed by another sample.

SMILES	SRC2 inh	NR2F2 inh	SRC3 inh	LRH-1 inv ag	SRC1 inh	VP16 Luc counter	COUP-TFII conf
Clc1cccc(CNc2nc(-c3ccccn3)nnc2-c2ccccc2)c1	.	38*	.	.	.	1	-34
COc1ccc(CN(C)c2ccc(S(=O)(=O)N3CCN(C)CC3)cc2[N+](=O)[O-])cc1OC	16	70*	18	30	11	-1	67*
O=C(CSc1nnc(-c2ccccc2O)o1)Oc1ccc(OCc2ccccc2)cc1	-12	-8	5	-6	-32	.	.
Cc1ccc(NC(=O)C2CC(=O)N(Cc3ccccc3)C2)cc1S(=O)(=O)N1CCCCCC1 (stereo not drawn)	-10	31	20	20	0	.	.
O=C(c1ccc2c3c(cccc13)CC2)C1CCCN(Cc2ccncc2)C1 (stereo not drawn)	13	53*	8	15	12	19*	30
O=C(Nc1ccc(F)c(Cl)c1)C1Cc2c(-c3ccco3)ccnc2O1 (stereo not drawn)	5	41*	20	-4	8	2	17
Cc1ccc(NC(=S)N(CCCN2CCCC2)Cc2cccn2Cc2ccc(Cl)cc2)cc1C	-12	-6	12	0	-12	.	.
COc1ccc(C(O)c2nc3ccccc3n2C)cc1OC (stereo not drawn)	-8	47*	21	18	15	1	32
O=C(O)CCC(=O)Nc1ccc(N=Nc2ccccc2)cc1	.	.	0	-6	-14	.	.
COc1ccc(CCNc2ncnc3c2oc2ccccc23)cc1OC	18	76*	36	50	25	2	73*
COc1ccccc1-c1noc(CCCC(=O)NC2CCCC2)n1	-10	0	-5	13	-6	.	.
COc1ccc(NC(=O)C2CCN(S(=O)(=O)c3ccc4c(c3)NC(=O)C(C)S4)CC2)cc1 (stereo not drawn)	14	14	-16	3	6	.	.
COc1ccc([N+](=O)[O-])cc1NC(=O)C(C)c1ccccc1 (stereo not drawn)	-3	10	4	-14	-12	.	.
Cc1ccc(NC(=O)CSc2ccc3c(c2)OCCO3)c(O)c1	18	39*	31	45	-3	4	37
COc1ccc(CCNC(=O)CCNC(=O)c2ccc([N+](=O)[O-])cc2)cc1	19	39*	4	15	9	4	3
Cc1noc(C)c1CSCC(=O)Nc1cccc(C(F)(F)F)c1	13	13	-8	-20	-1	.	.
COc1ccc(COC(=O)C2=C(C)NC(=O)NC2c2ccc(F)cc2)cc1 (stereo not drawn)	42	39*	41	18	22	-5	7
O=C(NCc1cccc(Cl)c1)c1cccc(OC2CCN(C(=O)C3CC3)CC2)c1	20	56*	8	14	-1	-4	32
CC1=Nn2c(nnc2-c2ccccc2Cl)SC1	7	-8	5	-7	-5	.	.
CC(=O)c1cn(CCOc2ccc(F)cc2)c2ccccc12	30	47*	-16	12	1	-13	11
CSc1ncc2[nH]c(C(O)c3ccccc3)nc2n1 (stereo not drawn)	-11	33	-7	-9	-27	.	.
COc1ccc(-c2noc(CCCCC(=O)N3CCN(c4cc(C)ccc4C)CC3)n2)cc1	37	82*	21	40	25	22*	65*
COc1cc(CNc2ccc(CNc3ncn[nH]3)cc2)ccc1OCC(=O)NC(C)(C)C	30	42*	7	51	-5	2	17
CCOc1ccccc1NC(=O)c1cnc2n(c1=O)CCS2	19	-2	-5	-12	11	.	.
Cc1ccc(-c2csc(N3CCN(CCCn4c(C(F)(F)F)nc5ccccc54)CC3)n2)cc1	2	6	-2	9	-1	.	.
SMILES	SRC2 inh	NR2F2 inh	SRC3 inh	LRH-1 inv ag	SRC1 inh	VP16 Luc counter	COUP-TFII conf
O=S(=O)(Cc1ccc(Cl)cc1)NCc1ccc2c(c1)OCO2	-5	11	-15	-19	-5	.	.
CN(C)c1ccc(C=Cc2nccc3ccccc23)cc1	5	3	-75	-74	-83	.	.
c1ccc(-c2cc(CSc3nc4ccccc4[nH]3)on2)cc1	-13	40*	22	-5	0	-7	14
O=C(Nc1ccc(S(=O)(=O)NCc2cccnc2)cc1)c1ccccc1Cl	16	40*	22	25	15	6	28
COC(=O)C1=C(C(=O)OC)[C@@]2([C@@H](Cc3ccc(C)cc3)Nc3ccccc3)C=C[C@@H]1O2	.	81*	.	.	.	31*	28
CCN(CC)S(=O)(=O)c1cccc(-n2c(O)c(C=Nc3ccccc3C(=O)O)c3ccccc3c2=O)c1	37	47*	29	41	11	-30	42*
CCOC(=O)Cc1nn(Cc2nc(-c3ccc(C#N)cc3)cs2)c(=O)c2ccccc12	23	39*	11	-11	3	17*	17
O=c1c2ccccc2nc(/C=C/c2cccnc2)n1CCc1ccccc1	6	44*	23	23	23	-6	4
O=S(=O)(c1ccc(Cl)cc1)N1CCC(O)(CN2CCN(Cc3ccccc3)CC2)CC1	-17	21	20	15	11	.	.
O=C(NCCc1c[nH]c2ccccc12)c1cc([N+](=O)[O-])cc([N+](=O)[O-])c1	14	12	12	10	2	.	.
O=C(CCCc1nc(-c2ccccc2Cl)no1)NC1CCCC1	90*	73*	63*	26	45	0	3
NCCCNc1nc(N)c([N+](=O)[O-])c(NC2CCCCC2)n1	-22	41*	44	47	38	-26	24
Cc1ccccc1C(=O)N1CCC(C(=O)Nc2cccc(S(=O)(=O)N3CCCCC3)c2)CC1	10	34	0	10	6	.	.
CC(=O)c1sc(Nc2nc3ccc(F)cc3s2)nc1C	-74	-43	-45	-92	-72	.	.
CC(C)c1c(C(=O)N/N=C/c2ccc3c(c2)OCO3)nnn1-c1nonc1N	0	1	13	-13	-16	.	.
CC(=NNC(=S)Nc1ccccc1Cl)c1ccccn1	28	51*	63*	74*	66*	-12	0
COC(=O)[C@]12C[C@H](CC(=O)NCCCCc3ccccc3)C(=O)N(CCc3ccc(OC)c(OC)c3)C1=C[C@H](C(C)C)O[C@@H]2C1CC1	-14	-6	.	.	.	.	.
Cc1cc(C)n2c(Nc3ccc4c(c3)OCCO4)c(-c3ccc(C)o3)nc2n1	-44	-63	-81	-61	-60	.	.
CCC(=O)Nc1ccc(N2CCN(C(=O)c3ccccc3C)CC2)cc1	4	5	7	-1	-33	.	.
Cc1ccc(C2=[N+]([O-])C3(CCCCC3=O)N(O)C2(C)C)cc1 (stereo not drawn)	78*	80*	-2	8	4	-6	-7
